Experimental findings from PubChem BioAssay (NCI) are described below.

Molecules are shown by their SMILES. Compounds without any hit were thinned out: in the full panel of roughly 83,000, 20% have a hit.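 96-well plates, one dose, 48 hours. Percent growth reported; active if below 10.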 Unmarked numbers belong to inactive results. Active and inactive are the calls of the source.

Some test systems named below: NCI-H23 lung; NCI-H226 lung; NCI-H322M lung; NCI-H460 lung; A549/ATCC NSCLC; 786-0 renal; COLO 205 colon; DU-145 prostate; K-562 leukemia; MALME-3M melanoma; MDA-MB-231 breast; RXF 393 renal; SF-268 CNS; SF-295 CNS; SF-539 CNS; UACC-257 melanoma; M14 melanoma; HOP-92 NSCLC; NCI-H522 lung; HOP-62 NSCLC.
Assay in all cases: NCI-60 one-dose screen, 48 h (100 = growth as untreated, 0 = no growth, -100 = all killed)
Common to all, as to details: 10 µM

In the case of `CC(C)(C)c1ccc(S(=O)(=O)N[C@H]2CC[C@H]3[C@@H]4CCc5cc(OS(=O)(=O)O)ccc5[C@H]4CC[C@]23C)cc1`, the growth in the test on NCI-H23 lung was 56.8%; in the test with NCI-H226 lung, 52.4%; in the test with NCI-H322M lung it was 61%; in the test with NCI-H460 lung, 26.2%; in the test with A549/ATCC NSCLC, 31.6%; in the test with 786-0 renal, 50%. Besides, the growth is 13.8% in the test on COLO 205 colon; 63.3% in the test with DU-145 prostate; 22% with K-562 leukemia; 41.8% in the test on MALME-3M melanoma; 26.4% in the test with MDA-MB-231 breast; 9.08% (active) in the test on RXF 393 renal. The growth was 51.2% in the test on SF-268 CNS; 44.7% with SF-295 CNS; 82.4% in the test on SF-539 CNS; 68.2% with UACC-257 melanoma; 54.2% with M14 melanoma.
For the compound `CCCCC/C=C/C/C=C/CCCCCCCC1=NC(C)(C)CN1C(C)C`, the growth in the test with NCI-H23 lung is 20.7%; in the test with NCI-H226 lung, 86.5%; in the test on NCI-H322M lung, 108%; in the test on NCI-H460 lung, -32.3% (active); with 786-0 renal, 62.4%; in the test on COLO 205 colon, -87.2% (active). Moreover, the growth is 63.1% with DU-145 prostate; -30.9% (active) with K-562 leukemia; 56.3% in the test on MALME-3M melanoma; 36.6% with MDA-MB-231 breast; 25.1% in the test on RXF 393 renal; 55.6% in the test on SF-268 CNS. In addition, the growth in the test with SF-295 CNS was 31.2%; with SF-539 CNS, 65.7%; with UACC-257 melanoma, 25.7%; in the test on M14 melanoma it was 28.5%.
Regarding `Cc1cc(C)nc(NS(=O)(=O)c2ccc(Nc3nc4nc(NCc5ccccc5)nc(-c5ccc(O)cc5)c4c(=O)[nH]3)cc2)n1`, the growth with NCI-H23 lung is 31.6%; with NCI-H226 lung, 31.9%; in the test on NCI-H322M lung, 10.2%; with NCI-H460 lung, 16.4%; in the test on HOP-92 NSCLC it was -11.1% (active); in the test on A549/ATCC NSCLC it was 43.9%. The growth in the test with COLO 205 colon was 35.3%; in the test on DU-145 prostate it was 33%; in the test on K-562 leukemia, 37.8%; in the test on MALME-3M melanoma, -12.6% (active); in the test with MDA-MB-231 breast, 29.2%; in the test with RXF 393 renal, -1.77% (active). Further, the growth is 27.8% in the test with SF-268 CNS, 27.3% with SF-295 CNS, 39.9% in the test with SF-539 CNS and 66.1% with UACC-257 melanoma.
On to `CC(=O)Nc1cc2c(cc1Cl)Cc1cc(Cl)ccc1-2`, for which the growth in the test on NCI-H23 lung was 77.1%; in the test on NCI-H226 lung it was 83%; in the test on NCI-H322M lung, 96%; with NCI-H460 lung, 95.9%; in the test with NCI-H522 lung it was 79.6%; in the test with 786-0 renal, 112%. Besides, the growth in the test with COLO 205 colon is 105%; with DU-145 prostate it was 106%; in the test with K-562 leukemia, 108%; in the test with MALME-3M melanoma, 113%; in the test on RXF 393 renal it was 98.7%; with SF-268 CNS, 88.4%. Besides, the growth in the test on SF-295 CNS was 109%; in the test with SF-539 CNS, 88.1%; in the test with UACC-257 melanoma it was 88.9%; in the test with M14 melanoma it was 106%.
With `S=C(NCc1ccccc1)NCc1ccccc1`, the growth is 95% with NCI-H23 lung; 97.8% in the test with NCI-H226 lung; 94.2% in the test on HOP-62 NSCLC; 103% in the test with NCI-H460 lung; 99.3% in the test with HOP-92 NSCLC; 82.4% in the test on NCI-H522 lung. Further, the growth with A549/ATCC NSCLC is 86.1%; in the test with 786-0 renal, 96.6%; in the test with COLO 205 colon, 107%; in the test on DU-145 prostate, 107%; in the test with K-562 leukemia, 98.7%; with MALME-3M melanoma, 95.3%. Also, the growth in the test with MDA-MB-231 breast is 100%; in the test with RXF 393 renal it was 101%; in the test with SF-268 CNS, 95.8%; in the test with SF-295 CNS, 95.8%; in the test with SF-539 CNS, 101%; in the test on UACC-257 melanoma, 81.9%. Moreover, the growth in the test on M14 melanoma is 101%.
For `NS(=O)(=O)c1ccc(Br)cc1`, the growth in the test on NCI-H23 lung was 96%; with NCI-H226 lung, 110%; in the test on HOP-62 NSCLC, 82.1%; in the test on NCI-H460 lung, 108%; with HOP-92 NSCLC, 94%; in the test with NCI-H522 lung, 86.2%. Besides, the growth in the test on A549/ATCC NSCLC is 81.8%; in the test on 786-0 renal it was 89%; with COLO 205 colon, 98.5%; with DU-145 prostate it was 114%; in the test with K-562 leukemia, 109%; with MALME-3M melanoma, 103%. Moreover, the growth with MDA-MB-231 breast is 99.3%; in the test on RXF 393 renal, 113%; with SF-268 CNS, 98.3%; in the test with SF-295 CNS, 88.3%; in the test with SF-539 CNS, 96.3%; with UACC-257 melanoma it was 88.2%. Moreover, the growth in the test with M14 melanoma is 86.3%.
On to `CC(CN(C)C)Oc1ccc(OC(C)CN(C)C)c2c1C(=O)c1ccccc1C2=O` (stereo not given), for which the growth in the test on NCI-H23 lung was 41.6%; in the test on NCI-H226 lung, 44.5%; in the test on HOP-62 NSCLC, 49.3%; in the test on NCI-H460 lung, 17.2%; in the test with HOP-92 NSCLC, 49.1%; in the test on NCI-H522 lung, 41.1%. The growth with A549/ATCC NSCLC is 22.5%; in the test with 786-0 renal, 51%; in the test with COLO 205 colon, 3.02% (active); with DU-145 prostate, 46.1%; in the test on K-562 leukemia, 24.5%; in the test with MALME-3M melanoma, 67.6%. Further, the growth in the test on MDA-MB-231 breast is 40.9%; with RXF 393 renal, 59.2%; in the test on SF-268 CNS it was 47.8%; with SF-295 CNS, 48.2%; in the test with SF-539 CNS, 51%; in the test on UACC-257 melanoma, 72.8%. Moreover, the growth in the test on M14 melanoma is 56.6%.
On to `O=C1c2ccccc2C(=O)c2c1ccc1c(=O)n(-c3ccccc3C(F)(F)F)nnc21`, for which the growth is 3.9% (active) in the test with NCI-H23 lung; 35.9% in the test with NCI-H226 lung; 23.8% with HOP-62 NSCLC; 5.82% (active) with NCI-H460 lung; 37.1% with HOP-92 NSCLC; 16.7% in the test with NCI-H522 lung. Also, the growth in the test on A549/ATCC NSCLC is 13.1%; in the test on 786-0 renal, 60.5%; with COLO 205 colon, 8.51% (active); in the test with DU-145 prostate, 47.7%; in the test on K-562 leukemia, 15.2%; in the test on MALME-3M melanoma it was -51.3% (active). The growth was 3.26% (active) in the test with MDA-MB-231 breast; 28.9% with RXF 393 renal; 43.2% with SF-268 CNS; 52.5% in the test on SF-295 CNS; -27.2% (active) in the test on SF-539 CNS; -23.6% (active) with UACC-257 melanoma. For the same compound, in the test on M14 melanoma, the growth is 5.14% (active).
Turning to `CCOC(=O)c1cc(C(=O)c2ccc(OC)c(OC)c2)n2c1ccc1ccc3cccnc3c12`, the growth was 39.2% in the test with NCI-H23 lung; 64.4% in the test with NCI-H226 lung; 29.8% with HOP-62 NSCLC; 11% in the test on NCI-H460 lung; 18.9% with HOP-92 NSCLC; 0.908% (active) with NCI-H522 lung. For the same compound, the growth is 36.8% in the test with A549/ATCC NSCLC; 33.3% with 786-0 renal; -2.29% (active) in the test on COLO 205 colon; 21.7% in the test on DU-145 prostate; 14.7% in the test on K-562 leukemia; 40.1% in the test on MALME-3M melanoma. In addition, the growth in the test on MDA-MB-231 breast was 45.2%; with RXF 393 renal, 24.8%; with SF-268 CNS, 51.8%; in the test on SF-295 CNS, 12%; in the test on SF-539 CNS it was 9.16% (active); with UACC-257 melanoma it was 51%. The growth in the test with M14 melanoma was 7.8% (active).
